Inconclusive results are not listed. Where a call stands in place of a potency, no number is given. Activity calls are given as the source filed them. Calls follow the shape of the dose curve; as a rule, active = well fitted curve in the direction sought with a large enough effect; inconclusive = small, poorly fitted or top-dose-only effect, or another doubt; inactive = no such curve, though single readings can be large; an effect the other way counts as inactive or inconclusive.
How the values were obtained:
JEG-3 = assay: Primary qHTS to identify gynecologic anti-cancer compounds using libraries of approved drugs and bioactive compounds (AID 1345084); conditions: Gynecologic cancer cell panel viability, ATPlite luminescence, 48 h; series mostly up to 57.5 µM; also: nearly all actives have a fitted effect of over 55% in size; also: potency is read from the fitted curve at half-maximal effect
Summary of the method: (§1)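 ATP-based viability (ATPlite), 1,000 cells/well, 16 h pre-incubation, 48 h compound at 37 C, 5% CO2, 15 min RT before read.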

PA-1 = assay: as above; conditions: Gynecologic cancer cell panel viability, ATPlite luminescence, 48 h; series mostly up to 57.5 µM
Summary of the method: as §1

[1] = qHTS assay to identify inhibitors of the type 1 interferon - major histocompatibility complex class I in skeletal muscle: Counter screen cell viability and HiBit confirmation (AID 1347412); conditions: iHSKM muscle cells + IFN-b, HiBiT or CellTiter-Glo, 24 h, at 45.9 µM (top of the series); also: nearly all actives have a fitted effect of over 60% in size
Summary of the method: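 HLA-B*08:01–HiBiT knock-in immortalized human myoblasts (C25cl48) stimulated with 4.0 ng/ml human IFN-beta and dosed with compound in a 12-point 1:3 titration (top final 46 uM). After 24 hrs at 37 C, HiBiT lytic luminescence or CellTiter Glo ATP read out.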

SKOV3 = assay: Primary qHTS to identify gynecologic anti-cancer compounds using libraries of approved drugs and bioactive compounds (AID 1345084); conditions: Gynecologic cancer cell panel viability, ATPlite luminescence, 48 h; series mostly up to 57.5 µM; also: nearly all actives have a fitted effect of over 55% in size; also: potency is read from the fitted curve at half-maximal effect
Summary of the method: as §1

Tov112D = assay: as above; conditions: Gynecologic cancer cell panel viability, ATPlite luminescence, 48 h; series mostly up to 57.5 µM
Summary of the method: as §1

Tov-21-G = assay: as above; conditions: Gynecologic cancer cell panel viability, ATPlite luminescence, 48 h; series mostly up to 57.5 µM
Summary of the method: as §1

OV90 = assay: as above; conditions: Gynecologic cancer cell panel viability, ATPlite luminescence, 48 h; series mostly up to 57.5 µM
Summary of the method: as §1

## COc1cc2c(cc1-c1c(C)noc1C)ncc1[nH]c(=O)n([C@H](C)c3ccccn3)c12
JEG-3
  Potency: 12.6 µM (active)
PA-1
  Potency: inactive
[1]; Viability
  activity change, negative = inhibition: 1.25% (inactive)

## COC(=O)c1ccc2c(C(=Nc3ccc(N(C)C(=O)CN4CCN(C)CC4)cc3)c3ccccc3)c(O)[nH]c2c1
JEG-3
  Potency: inactive
SKOV3
  Potency: inactive
Tov112D
  Potency: inactive

## Cn1cc(-c2[nH]c3cc(NC(=O)[C@H](N)C4CCCCC4)cc4c3c2C=NNC4=O)cn1
JEG-3
  Potency: inactive
SKOV3
  Potency: 7.08 µM (active)
Tov-21-G
  Potency: 10 µM (active)

## Cc1c(NC(=O)OC[C@@H]2COCCN2)cn2ncnc(Nc3ccc4c(cnn4Cc4cccc(F)c4)c3)c12
JEG-3
  Potency: inactive
Tov-21-G
  Potency: inactive
Tov112D
  Potency: inactive

## COc1cc2nccc(Oc3ccc(NC(=O)C4(C(=O)Nc5ccc(F)cc5)CC4)cc3)c2cc1OC
JEG-3
  Potency: 11.2 µM (active)
PA-1
  Potency: 7.94 µM (active)

## Cc1c(C)n(Cc2ccc(-c3ccccc3C(=O)O)cc2)c2ccc(C(=O)N[C@@H](C)c3ccc([N+](=O)[O-])cc3)cc12
JEG-3
  Potency: inactive
OV90
  Potency: inactive
Tov-21-G
  Potency: inactive
Tov112D
  Potency: inactive

## CCCCOc1c(C(=O)c2c(F)cc(C)cc2F)cnc2n[nH]cc12
JEG-3
  Potency: inactive
PA-1
  Potency: 7.94 µM (active)
SKOV3
  Potency: inactive

## COCCOc1ccc2c(c1)ncn2-c1ccc2cccc(N3CCC(N)CC3)c2n1
JEG-3
  Potency: 17.8 µM (active)
PA-1
  Potency: 7.94 µM (active)

## NC(=O)c1c(OCc2c(F)cc(Br)cc2F)nsc1NC(=O)NCCCCN1CCCC1
JEG-3
  Potency: inactive
OV90
  Potency: inactive
[1]; HiBiT
  activity change, negative = inhibition: -22.6% (inactive)

## C[C@@H]1COC(Nc2ccc3ncnc(Nc4ccc(OCc5nccs5)c(Cl)c4)c3c2)=N1
JEG-3
  Potency: inactive
SKOV3
  Potency: 14.1 µM (active)
[1]; Viability
  activity change, negative = inhibition: -24% (inactive)
